For the assay, the system named is MCF10A. Description: perturbation Mahalanobis distance of morphological profile vs DMSO controls (Mahalanobis distance (SD units)); higher = stronger morphological change, active = 7 or more. The following applies: 72 h. The protocol:
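MCF10A cells were seeded onto drugs dispensed acoustically into 384-well plates, using one dose per drug chosen from its human peak plasma concentration, and incubated for 72 h at 37 °C. Cells were stained for DNA, tubulin and mitochondria and imaged; 78 CellProfiler features were extracted, plate-normalised and compared with DMSO wells.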

Where [1] appears, read: screen batch: Batch1_Mahalanobis_Distance.
[2] abbreviates: screen batch: Batch2_Mahalanobis_Distance.

Consider 8 compounds from the supplement of paper PMC6853941.

Values without a mark were called inactive.

With `CCC(=O)NCC[C@@H]1CCc2ccc3c(c21)CCO3` [Ramelteon] (0.13 µM), the “perturbation Mahalanobis distance” value under setting [1] is 2.83 and the “perturbation Mahalanobis distance” value under setting [2] is 2.59.
For `C[C@H]1O[C@H](O[C@H]2[C@H](O)[C@@H](O)[C@@H](O[C@H]3[C@H](O)[C@@H](O)C(O)O[C@@H]3CO)O[C@@H]2CO)[C@H](O)[C@@H](O)[C@@H]1N[C@H]1C=C(CO)[C@@H](O)[C@H](O)[C@H]1O` (stereo partly specified) [Acarbose] (2.2 µM), in that order: 2.5 and 3.14.
For `CC1(C)O[C@@H]2[C@@H](CO[C@@]3(COS(N)(=O)=O)OC(C)(C)O[C@@H]23)O1` [Topiramate] (76.6 µM), in that order: 2.96 and 3.08.
For `CN[C@H]1CC[C@@H](c2ccc(Cl)c(Cl)c2)c2ccccc21` [Sertraline] (3.3 µM), in that order: 2.81 and 4.31.
For the compound `CCC(C)n1ncn(-c2ccc(N3CCN(c4ccc(OC[C@H]5CO[C@](Cn6cncn6)(c6ccc(Cl)cc6Cl)O5)cc4)CC3)cc2)c1=O` (stereo partly specified) [Itraconazole] (14.2 µM), the “perturbation Mahalanobis distance” value reads like this: under setting [1], 2.19; under setting [2], 2.7.
As to `CC(C)(C)C(=O)OCC(=O)[C@H]1CC[C@H]2[C@@H]3CCC4=CC(=O)CC[C@]4(C)[C@H]3CC[C@]12C` [Desoxycorticosterone Pivalate] (0.72 µM), the “perturbation Mahalanobis distance” value is 4.89 under setting [1] and 3.54 under setting [2].
With `CC12CCC(=O)C=C1C=CC1C2CCC2(C)C1CCC21CCC(=O)O1` (stereo unspecified) [Canrenone] (3 µM), the “perturbation Mahalanobis distance” value reads like this: under setting [1], 3.06; under setting [2], 3.02.
Take `Cc1ccsc1C(=CCCN1CCC[C@@H](C(=O)O)C1)c1sccc1C` [Tiagabine] (2.7 µM): the “perturbation Mahalanobis distance” value under setting [1] was 2.46 and the “perturbation Mahalanobis distance” value under setting [2] was 3.14.
